Reference: PubChem BioAssay AID2557 (NMMLSC, 2010)
Where “and” joins values, the source holds several entries; their conditions need not be identical. Identical values can stand only once. Out of some 330,000 compounds screened, about 650 (0.2%) were called active. This is one part of a sample in which actives are shown more often than they occur. Unmarked numbers belong to inactive results. Rule as the data show it: active = inhibition above about 50%; inactive = the rest.

The molecules below were run against Integrin alpha-4 (Homo sapiens) (UniProt P13612) (assay: VLA-4 integrin binding inhibitors – MLPCN library, flow cytometry, VLA-4 expressing cells, VLA-4 allosteric modulator project, primary screen (AID 2557)). Conditions: ligand binding flow cytometry, hits give high values, about 7 µM as worked out from the volumes in the protocol.
Integrin alpha-4 (Homo sapiens), sequence (P13612 whole entry, looked up): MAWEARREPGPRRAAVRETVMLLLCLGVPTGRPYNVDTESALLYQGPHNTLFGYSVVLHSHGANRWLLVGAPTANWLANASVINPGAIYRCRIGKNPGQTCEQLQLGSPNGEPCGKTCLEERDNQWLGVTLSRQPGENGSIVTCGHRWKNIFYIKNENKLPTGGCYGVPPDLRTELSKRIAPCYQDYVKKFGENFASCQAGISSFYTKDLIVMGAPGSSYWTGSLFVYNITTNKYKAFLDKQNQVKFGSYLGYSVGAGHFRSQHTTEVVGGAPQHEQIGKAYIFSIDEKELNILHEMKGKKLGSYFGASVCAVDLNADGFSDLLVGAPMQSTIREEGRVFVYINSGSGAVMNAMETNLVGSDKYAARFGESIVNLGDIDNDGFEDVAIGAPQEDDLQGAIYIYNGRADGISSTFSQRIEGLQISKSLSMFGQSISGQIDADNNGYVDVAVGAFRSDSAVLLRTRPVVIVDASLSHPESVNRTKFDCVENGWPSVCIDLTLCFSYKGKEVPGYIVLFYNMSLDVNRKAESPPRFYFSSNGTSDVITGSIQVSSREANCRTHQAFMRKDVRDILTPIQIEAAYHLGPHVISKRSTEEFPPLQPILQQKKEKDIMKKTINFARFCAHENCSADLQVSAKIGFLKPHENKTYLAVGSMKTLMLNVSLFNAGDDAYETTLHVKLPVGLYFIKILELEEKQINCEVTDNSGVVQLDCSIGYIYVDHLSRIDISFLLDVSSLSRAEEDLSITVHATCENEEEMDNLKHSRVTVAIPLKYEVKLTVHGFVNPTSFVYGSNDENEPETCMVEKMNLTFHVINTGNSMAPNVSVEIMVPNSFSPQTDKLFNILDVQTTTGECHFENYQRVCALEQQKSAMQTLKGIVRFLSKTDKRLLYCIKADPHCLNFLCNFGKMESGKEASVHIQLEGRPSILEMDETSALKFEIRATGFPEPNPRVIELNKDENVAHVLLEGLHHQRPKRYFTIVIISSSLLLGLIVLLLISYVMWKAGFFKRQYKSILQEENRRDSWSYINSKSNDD

`C=CCN1C(=O)C2(C(C(=O)OCC)=C(N)Oc3c2c(=O)oc2ccccc32)c2ccccc21` (stereo not given) was tested, and the inhibition was 59.3% (active).
For `CN(C)C(=O)Oc1cc(OC(=O)N(C)C)cc(C(O)CNC(C)(C)C)c1` (stereo not given), the inhibition was -22.5% and -5.62%.
With `O=c1c2ccccc2nc(-c2ccc(Cl)cc2Cl)n1-c1ccncc1` the inhibition was 62.6% (active).

Point of comparison: `Cn1c(O)c(C(=Nc2ccc(F)cc2)c2ccccc2)c(=O)n(C)c1=O`, inhibition 5.63%. Against it:
- CCOC(=O)CC1=C(C(=O)OCC)C2(C(=O)N1)C(C(=O)OC)=C(N)Oc1ccccc12 (stereo not given) — lower, -7.95%
- CCOC(=O)C1=C(C)OC(N)=C(C(=O)OC)C12C(=O)Nc1ccc(Br)cc12 (stereo not given) — higher, 15.8%
- CCc1nnc(NS(=O)(=O)c2ccc(N=Cc3c(O)n(-c4ccccc4)c(=O)[nH]c3=O)cc2)s1 — lower, -0.39%
- Cc1nc2ccccc2c(=O)n1-c1ccc(Cl)cc1Cl — higher, 24.4%
- COc1ccc(-n2c(-c3ccccc3)nc3ccccc3c2=O)cc1 — lower, -3.5%
- C=CCn1c(O)c(/C=N/N2CCOCC2)c(=O)[nH]c1=S — higher, 7.33%
